Compounds without any hit were thinned out: in the full panel of roughly 79,000, 15% have a hit. Values without a mark were called inactive. The source made the active and inactive calls. Rule as the data show it: active = growth inhibition above about 70%; inactive = the rest.

The nature of the experiment: NCI Yeast Anticancer Drug Screen. Data for the mlh1 rad18 strain (AID 175). To be noted: S. cerevisiae mlh1 rad18 strain growth inhibition; at 50.0 µM; hits give high values. In short, it runs like this:
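Cells of a genetically altered yeast strain, deficient in DNA damage repair, were treated with compound. Their growth was then compared with that of vehicle-treated cultures to give inhibition.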
Regarding `ON1c2ccccc2-c2ccccc2C1(c1ccccc1)c1ccccc1`, the growth inhibition was 97.3% (active).
Turning to `COc1ccc2c(c1O)-c1cccc3c1C(C2)N(CCOCCCl)CC3` (configuration not stated), the growth inhibition is -8.85%.
The figure for `ClC/C(=N\N1CCCCCC1)c1ccccc1` is 2.2%; for `CN(C)CSCCO` it is 0.45%.
With `CCOC(=O)NN(C(=O)OCC)c1c(NN)n(C)c(=O)n(C)c1=O`, the growth inhibition was -11.5%.
Consider `N#C/C(=C\c1cccs1)C(=O)c1ccco1`, for which the growth inhibition is -5.85%.
For `CC(C)N1CN(C(C(=O)N[C@@H]2C(=O)N3C2SC(C)(C)C3C(=O)O)c2ccccc2)CSC1=S` (some centres not stated), the growth inhibition was -11.2%.
For `O=C1OCC/C1=C1/Nc2ccccc2NC1=O`, the growth inhibition was -13.8%.
Take `CC1(C)CN(CCO)C(C)(C)CN1CCO`: the growth inhibition is -10.1%.
Consider `C/C(=N\NC(=O)C(N)=O)c1c(O)cc(C)oc1=O`, for which the growth inhibition was 15.7%.
Regarding `Cc1ccc(/C=C/C(=N/NC(=O)c2ccccc2)C(C)CN(C)C)cc1` (configuration not stated), the growth inhibition was 12.9%.
As for `CCCN(CCC#N)C(=S)Nc1ccc(C)c(C)c1`, the growth inhibition was -27.9%.
For `OCc1ccc(CO)cc1`, the growth inhibition is 7.2%.
For the compound `C[C@]12C(=O)C=CCC1=CC[C@@H]1[C@@H]2[C@H]2CC3(O)C(=O)O[C@@]4(C)[C@H]5C[C@@]6(C)[C@@H]7[C@@]2(O)[C@]1(OC[C@H]6C(=O)O5)O[C@]734` (some centres not stated), the growth inhibition is -55%.
The figure for `COC(=O)C(=O)C(/C=N/C(=S)NC1CCCCC1)=C(\O)c1ccc(F)cc1` is -2.7%; for `CCCCCCCCCCS(=O)(=O)CC(=O)O` it is -3.6%; for `CC(=O)Nc1ccc(N(C)C)c(C)c1` it is -10.2%.

(Values after PubChem BioAssay (NCI).)
